Results reported in PubChem BioAssay (NCI).
Compounds without any hit were thinned out: in the full panel of roughly 83,000, 20% have a hit.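 Note: values are percent growth. 100 is the growth of untreated cells, values between 100 and 0 indicate rising inhibition; between -100 and 0 indicates cell death.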 The source made the active and inactive calls. Rule for the calls: active = growth percent below 10; inactive = the rest.

test system: HL-60(TB) leukemia; test: NCI-60 one-dose screen, 48 h (100 = growth as untreated, 0 = no growth, -100 = all killed); details: 10 µM unless noted

**Q.** With `Cc1cc(-c2ccc(N=Nc3c(S(=O)(=O)O)cc4cc(S(=O)(=O)O)cc(O)c4c3O)c(C)c2)ccc1N=Nc1c(S(=O)(=O)O)cc2cc(S(=O)(=O)O)cc(O)c2c1O` as the molecule, how does the growth read?
**A.** The growth was 119% (inactive).

**Q.** `N#C/C(=C\c1ccc(F)cc1)n1nc2cccc(F)c2n1` was tested. Which growth did it give?
**A.** The growth was 8.65% (active).

**Q.** With `COc1cc(/C=C/C(=O)c2ccc(Nc3nc(Nc4ccccc4)nc(Nc4ccc(Cl)cc4)n3)cc2)cc(OC)c1OC` as the molecule, how does the growth read?
**A.** Its growth is 64.5% (inactive).

**Q.** With `COc1ccc(-n2nc(C(=O)NCC(=O)O)nc2-c2ccccc2)cc1` as the molecule, how does the growth read?
**A.** The growth was 96.3% (inactive).

**Q.** For `C=C1C(=O)O[C@H]2[C@H]1CC/C(COC(=O)/C=C\C(=O)NCc1ccc(Cn3c(=O)sn(CCCCl)c3=O)cc1)=C\CC[C@@]1(C)O[C@@H]21`, which growth is on record?
**A.** The growth was 10.8% (inactive).

**Q.** With `O=C(/C=C/c1ccccn1)c1ccc(OCc2nnc(-c3ccc(Cl)cc3)o2)cc1` as the molecule, how does the growth read?
**A.** Its growth is 43% (inactive).

**Q.** For `ClCCOCCn1cnc2c(Cl)nc(Cl)nc21`, which growth is on record?
**A.** The growth was 40.9% (inactive).

**Q.** Which growth does the source give for `N=c1sc(Cc2cc(Cl)ccc2Cl)cn1CC(=O)c1ccccc1` here?
**A.** The growth was 29.6% (inactive).

**Q.** With `COc1ccc(-c2nc(/C=C3\SC(=NCc4ccccc4)NC3=O)c3ccccn23)cc1` as the molecule, how does the growth read?
**A.** The growth was -7.59% (active).

**Q.** With `CC(C)c1ccc(NC(=O)Cc2ccc(Nc3ncnc4cc(-c5cnn(CCN(C)C)c5)ccc34)cc2)cc1` as the molecule, how does the growth read?
**A.** Its growth is -66.4% [30 µM] (active).

**Q.** With `O=C(Nc1cnn2ccc(N3CCC[C@@H]3c3cc(F)ccc3F)nc12)N1CC[C@H](O)C1` as the molecule, how does the growth read?
**A.** The growth was 126% (inactive).

**Q.** Which growth does the source give for `Fc1cc(C(F)(F)F)ccc1-c1cncnc1NC1CCCCCC1` here?
**A.** The growth was 86.4% (inactive).

**Q.** For `Nc1nc(N)c2cc(CNc3ccc(Cl)c(Cl)c3)ccc2n1`, which growth is on record?
**A.** Its growth is 1.98% (active).
